Source: PubChem BioAssay
Compounds with a hit are over-represented: about 7.9% of the library has one in this group of screens.
HT1080 IDH1KD tx: qHTS for induction of synthetic lethality in tumor cells producing 2HG: qHTS for the HT-1080-IDH1KD cell line. AID 686971, 2013. Potency, µM (series often up to 46.1 µM), without a hit: at the top dose activity, negative = toxicity, most hits filed as cytotoxic. 2% of 360,000 active. HT-1080 IDH1 knockdown viability, ATP luminescence, 48 h;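 note: 0% = DMSO wells and -100% = cell-free medium wells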
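Luminescent ATP read-out (CellTiter-Glo, 10 min at room temperature) after 48 h compound exposure at 37 °C gave viability of IDH1-knockdown HT-1080 cells. Activity was normalised to DMSO and cell-free wells, then fitted as concentration-response curves.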
HT1080NT lethal: qHTS for induction of synthetic lethality in tumor cells producing 2HG: qHTS for the HT-1080-NT fibrosarcoma cell line; HT-1080-NT fibrosarcoma viability, CellTiter-Glo ATP luminescence, 48 h; Potency, µM (titrated, usually from 46.1 µM), for inactives: at the highest dose activity, negative = less viability, hits mostly cytotoxic; 1.6% of 360,000 active; AID 686970, 2013;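 note: NT is the 2HG producing partner of a matched IDH1 knockdown line; 0% = DMSO-treated cells and -100% = media-only wells without cells; nearly all actives have a fitted effect of over 55% in size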
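Luminescent CellTiter-Glo readout after 48 hours of compound exposure at 37 degrees C defined viability of HT-1080-NT cells. Activity was normalized to DMSO wells and cell-free media wells; concentration-response curves were fitted and assigned curve classes.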
SW480 rereplic: A quantitative high throughput screen for small molecules that induce DNA re-replication in SW480 colon adenocarcinoma cells | SW480 DNA re-replication, Hoechst DNA content imaging, 48 h | Potency, µM (highest dose often 46.1 µM), inactives show at the highest dose re-replication activation, usual class: activators | 1.8% of 340,000 active; note: % of control where 0% means no effect; nearly all actives have a fitted effect of over 55% in size
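Compounds, transferred as 23 nL by pin tool, were incubated with cells for 48 hr; DNA content per nucleus was then quantified by Hoechst staining and fluorescence plate imaging.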
KB-V1 cytotox: qHTS assay for MDR1-selective chemotherapeutics: Primary screen using the drug-selected MDR subline cells KB-V1; KB-V1 MDR cells viability, CellTiter-Glo, 72 h; Potency, µM (highest dose often 46.1 µM), hits mostly cytotoxic; 3.4% of 400,000 active; AID 1347076, 2019; note: % is set by controls: 0 for no effect and ±100 for the full control effect; nearly all actives have a fitted effect of over 60% in size
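Cells of the MDR subline KB-V1 are plated, dosed with compound at multiple concentrations, and incubated 72 h at 37 degrees C; CellTiter-Glo is then added and luminescence read after 10 min.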
MCF10A rereplic: A quantitative high throughput screen for small molecules that induce DNA re-replication in MCF 10a normal breast cells; MCF 10A DNA re-replication, Hoechst nuclear intensity, 48 h; Potency, µM (top dose mostly 46.1 µM), for the others: at the highest dose activity, positive = re-replication, usual class: activators; 2.9% of 350,000 active; note: % of control where 0% means no effect; nearly all actives have a fitted effect of over 50% in size
KB-3-1 tox: qHTS assay for MDR1-selective chemotherapeutics: Primary screen using the parental adenocarcinoma cell KB-3-1. Potency, µM (titrated, usually from 46.1 µM), actives largely listed as cytotoxic. KB-3-1 viability, CellTiter-Glo ATP luminescence, 72 h. 1.4% of 400,000 active; note: % is set by controls: 0 for no effect and ±100 for the full control effect; nearly all actives have a fitted effect of over 60% in size
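Multi-concentration cytotoxicity screen in KB-3-1 cells grown in DMEM lacking phenol red with 10% FBS. After 72 h at 37 °C with compound, ATP-dependent luminescence was recorded.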
* = called active by the depositor; i = inactive; u = inconclusive; x = no result given; [ ] = dose if it differs, or a comment. Calls come from the whole dose curve; as a rule, active = well fitted curve in the direction sought with a large enough effect; inconclusive = small, poorly fitted or top-dose-only effect, or another doubt; inactive = no such curve, though single readings can be large; an effect the other way counts as inactive or inconclusive. Potency is the fitted concentration of half-maximal effect.

SMILES | HT1080 IDH1KD tx | HT1080NT lethal | SW480 rereplic | KB-V1 cytotox | MCF10A rereplic | KB-3-1 tox
COC(=O)c1ccc(CSc2nc3c([nH]c4ccccc43)c(=O)n2-c2ccc(F)cc2)o1 | x | x | x | i | x | i
CC1CC(N(C(=O)c2ccco2)c2ccccc2)c2ccccc2N1C(=O)c1ccco1 (stereo not given) | -27% | -7% | u | i | 30% | i
COc1ccc(C(=O)c2cnc3ccccc3c2-c2ccccc2)cc1 | -21% | -18% | u | 18µM* | 18µM* | 23µM*
CCCCCCc1cc2cc(-c3nnc(-c4ccccc4OC)o3)c(=O)oc2cc1O | u | u | 1.2µM* | 16µM* | 6% | u
CCc1nnc(NC(=O)c2nc(Cl)ccc2Cl)s1 | 28% | 29% | -19% | u | 2% | i
COc1ccc(CCCNC(=O)C2Cc3c(-c4ccccc4)ccnc3O2)cc1 (stereo not given) | u | 8.2µM* | x | u | x | u
Cc1[nH]c2ccccc2c1C(=O)C(C)OC(=O)c1ccc(NC(=O)CC#N)cc1 (stereo not given) | 6% | -8% | -4% | i | 18% | i
CC(=O)Nc1ccc(SC[C@H](Cc2ccccc2)N2CC[C@@H](N)CCC2=O)cc1 | x | x | x | i | x | i
COc1ccc(NC(=O)c2ccc3c(c2)c(C)c(C)n3Cc2ccc(F)cc2)cc1 | x | x | x | 8.2µM* | x | 12µM*
C=CCOC(=O)C1=C(C)NC(=O)NC1c1cn(-c2ccccc2)nc1-c1cccs1 (stereo not given) | 10µM* | u | -6% | 21µM* | 10% | i
CCn1c2ccccc2c2cc(C#N)c(N)nc21 | -5% | -2% | -5% | i | u | i
O=C(N/N=C/c1sc(N2CCOCC2)nc1-c1ccccc1)c1ccc(O)cc1 | -26% | -19% | 1% | i | u | i
Cc1cc(N2CCN(C(=O)c3ccoc3)CC2)n2nc(-c3ccccc3)cc2n1 | -2% | -5% | x | i | x | i
NC(Cc1ccc(C(F)(F)F)cc1)c1csc(Nc2ncccn2)n1 (stereo not given) | u | u | x | i | x | i
CCOc1ccccc1C(=O)NCc1ccc2c(c1)CCN2C(=O)c1ccccc1 | x | x | x | i | x | i
Cc1nc2cccnc2n1-c1cccc(C(=O)NCc2cccc(Cl)c2)c1 | x | x | x | i | x | i
O=C(CC1Sc2ccccc2NC1=O)OC(C(=O)NCCc1ccccc1)c1cccnc1 (stereo not given) | 0% | 0% | -25% | u | 0% | i
CSc1nc2sc3c(c2c(=O)n1-c1ccccc1)CCC(C(C)(C)C)C3 (stereo not given) | x | x | x | u | x | i
COc1cc(-c2nc(-c3ccc4c(c3)[nH]c(=O)n4C)no2)cc(OC)c1OC | x | x | x | u | x | i
Cc1onc(-c2ccccc2Cl)c1C(=O)Nc1cccc(-c2cn3cccnc3n2)c1 | -23% | -1% | 20% | 16µM* | u | i
CCCN(C(=O)NCc1noc2ccc(C)cc12)c1ccc(Cl)c(Cl)c1 | x | x | x | i | x | i
O=C(/C=C/c1ccccc1)c1ccc2c(c1)OCCCCO2 | 12% | 5% | u | i | u | i
N#CC1=C(N)OC2=C(CCc3ccccc32)C1c1ccccc1 (stereo not given) | 0.58µM* | 0.92µM* | 0.73µM* | 1.5µM* | u | 0.58µM*
OC(Cn1ccnc1)c1ccc(Cl)cc1Cl (stereo not given) | -3% | -3% | 0%[9.22 µM] | u | 0% | u
CC1(C)CC(=O)C2=C(C1)NC1=C(C(=O)c3ccccc31)C2c1ccc(O)cc1 (stereo not given) | -7% | -8% | -2% | i | -1% | i
SMILES | HT1080 IDH1KD tx | HT1080NT lethal | SW480 rereplic | KB-V1 cytotox | MCF10A rereplic | KB-3-1 tox
CCOC(=O)/C=C/C(=O)OCC(=O)Nc1cccc(Cl)c1Cl | -11% | -4% | -4% | u | u | i
CCCc1nc(-c2cc3ccc(C)cc3[nH]c2=O)no1 | 5% | 2% | 3% | 12µM* | -1% | i
O=C1NC(Cc2c[nH]c3ccccc23)C(=O)N1Cc1ccccc1 (stereo not given) | 15% | 4% | -1% | i | -13% | i
CCOC(=O)C1=C(CS(=O)(=O)c2ccc(OC)c(Cl)c2)NC(=O)NC1c1cccc(OC)c1 (stereo not given) | x | x | x | i | x | i
c1ccc2c(c1)[nH]c1c(N3CCCC3)ncnc12 | -11% | -12% | -5% | u | 4% | i
Cc1ccc(Cc2c(-c3ccc(Cl)cc3)nc3cc(C)ccn23)cc1 | 8% | 5% | x | u | x | i
c1ccc(-c2c[n+]3c(n2-c2ccccc2)CCC3)cc1 | u | 21µM* | 2% | i | 15% | u
Cc1ccc(/C=N/NC(=O)c2c(C)nc3ccc(Br)cn23)cc1 | 0.58µM* | 1.3µM* | 1.5µM* | 1.3µM* | u | 1.5µM*
CN(C)S(=O)(=O)Oc1ccsc1C(=O)Nc1cccc(Cl)c1 | 0% | -6% | -12% | 21µM* | 10% | u
Cc1ccc(C(=O)N2CCN(c3cccc(Cl)c3)CC2)cc1-n1c(C)nc2cccnc21 | x | x | x | i | x | i
Cc1ccc(-c2csc(NC(=O)C3CCN(S(=O)(=O)c4cccs4)CC3)n2)cc1 | u | -12% | u | 9.2µM* | 2% | 6.5µM*
Clc1ccccc1-c1ccc(/C=N/n2cnnc2)o1 | -4% | 7% | 2% | 3.3µM* | -3% | 5.8µM*
CNC(=S)NCc1ccc2[nH]c3c(c2c1)CCCC3 | 4% | -19% | 1% | u | -4% | i
CCOc1ccc(S(=O)(=O)Nc2ccc3oc(C)c(C(=O)OCCOC)c3c2)cc1 | x | x | x | u | x | 5.8µM*
Cc1ccc(-n2ncc3c(NNC(=O)c4ccco4)ncnc32)cc1C | -4% | -7% | -14% | i | 2% | i
CS(=O)(=O)Nc1cccc(NC(=O)C2Cc3c(-c4cccc(F)c4)ccnc3O2)c1 (stereo not given) | u | 2.1µM* | x | u | x | 6.5µM*
CNC(=O)c1cc2c(=O)n3cc(C)ccc3nc2n(C(C)C)c1=N | 9% | -1% | u | i | 7.1µM* | i
Cn1c(CN2CCCCC2)nc2cc(NC(=O)c3ccccc3)ccc21 | -2% | 12% | 5% | 8.2µM* | -5% | i
CCc1c(C)nc2nncn2c1NCc1ccccc1 | x | x | x | u | x | i
Cc1ccc(Nc2nc(-c3ccc(S(=O)(=O)N4CCOCC4)cc3)cs2)cc1Cl | 16µM* | 23µM* | 9% | u | u | i
Cc1ccc(S(=O)(=O)c2nc(-c3ccc(F)cc3)oc2SCC(=O)NCC2CCCO2)cc1 (stereo not given) | 0% | 7% | 0% | 1.8µM* | u | i
